# Bioassay records as filed in PubChem.
# A selection: hits, their analogues and other compounds. The true share with any hit is near 3.8%.
# Wnt act: Wnt/beta-catenin pathway activators, primary screen, cell-based, plate reader, single point; 1.2% of 300,000 active; activation, % at 9.35 µM; AID 743398, 2014; Wnt/beta-catenin reporter cell assay, activator; in the data active means activation above about 30%, passing the limit was not always enough;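 further: 0% = neutral control wells and 100% = positive control wells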
# MITF act: activators of MITF-driven TRPM1 promoter reporter, primary screen, cell-based, SK-MEL-5, luciferase, single point; SK-MEL-5 TRPM1-promoter luciferase, 24 h; % of positive control, neutral wells = 0; activation, % at 12.5 µM; 0.75% of 300,000 active;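 active means mean activation of at least 80% with every replicate also reaching 80%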;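 further: 0% = neutral control wells and 100% = parthenolide positive control wells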
# HSF1 inhib: HSF1 inhibitors in luciferase reporter cells, primary screen, cell-based, NIH3T3, luminescence. 0.77% of 300,000 active. AID 2098, 2009. activity change, negative = inhibition, % at 7.5 µM (by protocol). NIH3T3-HGL HSE-luciferase, MG132-induced, luminescence 8 h; active compounds read low;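 active means more than half of replicate wells show activity change below -50%, luminescence cut by over half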;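 further: luciferase reports HSF-1 transcriptional activity via heat shock element; 0% = median of DMSO wells and -100% = zero luminescence signal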
# HSF-1 act: HSF-1 activators, primary screen, NIH3T3-HGL cells, MG132 stress, luminescence, single point. NIH3T3-HGL HSF-1 luciferase reporter, 8 h; 100% = twice DMSO control signal. activation, % at 9 µM. 1.7% of 300,000 active;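 active means mean replicate activation of at least 50% with a set share of replicates each reaching 50%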;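 further: 0% = median of the neutral control wells and 100% = twice that signal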
# esBAF inh: Bmi1 luciferase reporter increase in mESCs, primary screen, esBAF inhibitor project, mouse ES cells, Bmi1 luciferase knock-in, single point | 24 h; 100% = twice the neutral-well signal | reporter increase, % at 12.5 µM | 2% of 350,000 active | AID 602393, 2012; in the data active means activation above about 40%;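 further: 0% = median of the plate's neutral control wells and 100% = double that signal; a rise in the Bmi1 reporter signal indicates esBAF inhibition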
# * hit, by the source's call; ? = inconclusive; . = no result shown.
SMILES,Wnt act,MITF act,HSF1 inhib,HSF-1 act,esBAF inh
Nc1nc(Nc2ccc(Cl)cc2)nc2ccccc12,.,.,.,.,-54.9
COc1ccc(S(=O)(=O)Nc2cccc3c2O[C@H](CN(C)C(=O)Nc2ccc(C(F)(F)F)cc2)[C@H](C)CN([C@@H](C)CO)C3=O)cc1,.,.,.,.,7.5
O=C(COc1ccccc1[N+](=O)[O-])Nc1ccc2c(c1)CCC2,28.8,110.7*,.,.,79.0*
Cc1ccc(/C(N)=N/OC(=O)c2cccs2)cc1,53.9*,16.6,1.9,30.8,-4.3
O=[N+]([O-])c1ccc(-c2csc(Nc3ccccc3)[n+]2Cc2ccccc2)cc1,.,-4.9,30.9,84.1*,.
O=c1c2ccccc2nc2sc(Nc3cccc(Cl)c3)nn12,21.8,36.7,.,.,46.1*
COc1ccc(NC(=O)N(C)C[C@H]2Oc3ccc(NC(=O)Cc4cn(C)c5ccccc45)cc3C(=O)N([C@@H](C)CO)C[C@H]2C)cc1,.,.,.,.,6.5
Cn1ccnc1SCC(=O)c1cccc(C(F)(F)F)c1,24.5,88.6*,-1.9,1.8,33.2
CC(=O)c1cc(F)ccc1OCC(=O)Nc1ccc2c(c1)OCO2,52.8*,?,.,.,7.3
N#C/C(=C(O)\C=C\c1ccccc1)c1nc2ccccc2[nH]1,13.1,22.2,1.6,9.0,22.7
S=C(Nc1ccc(Br)cc1)NC1CCCCC1,7.2,29.9,15.2,33.4,43.4*
COc1ccc(CN2C[C@H](C)[C@H](OC)CN(C)C(=O)c3cc(NC(=O)C4CC4)ccc3OC[C@@H]2C)cc1,.,.,.,.,-0.6
c1ccc(CNc2ncnc3c2oc2ccccc23)nc1,56.4*,44.9,2.2,6.7,65.3*
CC(=O)N(C)C[C@@H]1Oc2ncc(-c3ccc(F)cc3)cc2C(=O)N([C@@H](C)CO)C[C@H]1C,.,.,.,.,-4.3
COc1ccc(S(=O)(=O)Nc2ccc3c(c2)C(=O)N([C@@H](C)CO)C[C@H](C)[C@@H](CN(C)CC2CCCCC2)OCCCC[C@H](C)O3)cc1,.,.,.,.,4.2
Cc1nc2ccc(NC(=O)Cc3c(F)cccc3Cl)cc2s1,39.1*,108.0*,18.2,25.3,.
COc1ccc(C(=O)Nc2ccc(OCc3ccccc3)cc2)cc1[N+](=O)[O-],.,.,-60.7*,-67.0,-0.7
CCCNC(=O)c1oc2ccc3c(c2c1C)C(O)CC(C)(C)O3 (stereo unspecified),0.3,28.9,3.3,8.4,16.5
CCn1c2ccccc2c2nc3ccccc3nc21,.,.,12.5,37.1,10.9
O=C(O)CC1SC(=Nc2ccccc2)N(c2ccccc2)C1=O (stereo unspecified),.,-3.8,-2.8,-14.9,-12.9
C[C@@H]1CCCCO[C@@H](CN(C)C)[C@H](C)CN([C@H](C)CO)C(=O)c2cc(NS(=O)(=O)c3ccccc3)ccc2O1,.,.,.,.,2.5
CC1C=NC(S(=O)(=O)N2CC[C@@H]3[C@@H](CO)N(C)c4ccc(-c5cccc(F)c5)cc4[C@@H]32)=N1 (stereo partly specified),.,.,.,.,-4.2
C=CCn1c(COc2ccccc2)nc2ccccc21,4.4,28.0,8.4,11.3,49.6*
O=C(Nc1ccc2nn(-c3ccccc3)nc2c1)c1ccc(Br)o1,4.9,33.5,2.5,12.0,34.0
O=C(/C=C/c1cccc([N+](=O)[O-])c1)c1ccc([N+](=O)[O-])o1,-6.4,-97.9,32.4,54.0*,-87.2
SMILES,Wnt act,MITF act,HSF1 inhib,HSF-1 act,esBAF inh
CN(C)C(=O)C[C@H]1C[C@H]2c3cc(NC(=O)c4ccc5c(c4)OCO5)ccc3O[C@H]2[C@H](CO)O1,.,.,.,.,9.3
CSCC(=O)N1CCc2ccc(NC(=O)c3ccccc3Cl)cc2C1,15.3,46.7,20.3,40.9,66.2*
Cc1cccc(NC(=O)NC(=O)c2ccccc2)n1,37.1*,43.0,13.2,25.8,.
O=C1CCN(Cc2ccccc2)CCN1CCSc1ccccc1,27.0,60.9,6.2,7.1,61.2*
CCn1cc(SCC(=O)N2CCOCC2)c2ccccc21,16.2,39.1,10.5,15.2,51.6*
O=C(Cc1c(F)cccc1Cl)Nc1nc2ccccc2s1,-1.6,60.7,34.6,62.5*,.
CCCSc1nnc(CNS(=O)(=O)c2ccc(C)cc2)n1C,-3.9,17.8,-61.1*,-65.9,-5.2
N/C(=N\OC(=O)c1cccs1)c1ccccc1,14.5,19.0,13.7,26.2,18.4
COc1ccc(OC)c(C2CC(c3ccccc3)=NN2C(=S)Nc2ccccc2)c1 (stereo unspecified),-11.4,-12.5,1.3,-0.5,.
CNC(=O)C[C@H]1CC[C@H]2[C@@H](COC[C@@H](O)CN2C(=O)c2ccc3c(c2)OCO3)O1,.,.,.,.,0.0
C=CCn1c2ccccc2c(=O)c2cc(C#CC3(O)CCCCC3)ccc21,8.1,68.8,-43.6,-48.9,2.7
COc1ccc(NC(=O)N(C)C[C@@H]2OCCCC[C@H](C)Oc3ccc(NC(=O)NC4CCCCC4)cc3C(=O)N([C@H](C)CO)C[C@@H]2C)cc1,.,.,.,.,1.7
C[C@H](NC(=O)C[C@H]1C[C@H]2c3cc(NC(=O)NC4CCCCC4)ccc3O[C@H]2[C@H](CO)O1)c1ccccc1,.,.,.,.,2.2
CN1CCN(C(=O)c2cc3c(c(-c4cccc(-c5ccccc5F)c4)n2)[C@H](CCO)N([S@@](=O)C(C)(C)C)C3)CC1,.,.,.,.,0.1
N#Cc1cc2c(nc1SCC(N)=O)CCCCC2,.,73.2,7.1,11.1,31.8
CCOC(=O)C(C(=O)OCC)c1cc(Br)c2noc3c2c1C(=O)c1ccccc1-3,.,-95.1,46.1,51.9*,.
C[C@@H]1CN([C@H](C)CO)C(=O)Cc2cc(NS(C)(=O)=O)ccc2O[C@@H]1CN(C)S(=O)(=O)c1ccccc1,.,.,.,.,-0.8
CN(C(=O)c1ccco1)c1nc(-c2ccc(Cl)cc2)cs1,8.7,66.5,14.5,29.9,34.6
Cc1cc(N(CCO)CCO)ccc1N=Nc1cc(F)ccc1F,-2.3,69.3,6.1,9.1,59.3*
COc1ccc2c(c1)CCc1c-2n[nH]c1C(=O)NCCC(C)C,30.6*,55.4,30.3,51.3*,2.3
COCC(=O)Nc1ccc2c(c1)[C@@H]1C[C@H](CC(=O)NCc3ccc(-c4ccccc4)cc3)O[C@@H](CO)[C@@H]1O2,.,.,.,.,-2.0
CCOC(=O)COn1c(=O)c(-c2ccc(F)cc2)[n+]([O-])c2ccccc21,-2.2,.,-3.4,-10.8,-4.3
CCCNC(=O)N[C@@H]1CC[C@H](CC(=O)NC2CCCCC2)O[C@H]1CO,.,.,.,.,-1.0
COc1cccc(N2CCN(Cc3nnnn3C3CCCCC3)CC2)c1,-1.0,0.5,-60.3*,-67.5,.
CCOC(=O)N1CCN(C(=O)c2ccc3nc(N4CCC(C)CC4)sc3c2)CC1,.,10.7,-7.8,-0.7,57.7*
C[C@@H]1CCCCO[C@@H](CN(C)C(=O)Nc2ccc3c(c2)OCO3)[C@H](C)CN([C@@H](C)CO)C(=O)c2cc(NC(=O)c3ccccc3)ccc2O1,.,.,.,.,32.7
CC(=O)c1ccc(NC(=S)N2CCCCCC2)cc1,-0.4,24.4,10.1,12.8,.
Cc1cc(C)n(C(=O)CNc2ccc(C)c(C)c2)n1,.,2.3,-3.1,8.8,63.0*
